Source: PubChem BioAssay (National Center for Advancing Translational Sciences (NCATS))
RE007 growth inh – less growth of the S. pombe RE007 Vpr strain; S. pombe RE007 Vpr strain, BacTiter-Glo ATP luminescence, 24 h; hit rate 0.21% among 360,000; Potency, µM (titrated, usually from 92.2 µM), for inactives: at the top dose activity change, negative = less growth, most hits filed as inhibitors; active means well fitted falling curve with a large enough effect; inconclusive means small, poorly fitted or top-dose-only effect; inactive means no such curve, though single readings can be large or run the other way; further: potency means the concentration at half of the fitted maximal effect; on the % scale 0 is the no-effect control and ±100 the full control effect; nearly all actives have a fitted effect of over 50% in size
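Fission yeast strain RE007, carrying one chromosomally integrated HIV-1 vpr copy, was seeded at OD 0.01 in PMG+AL medium with 23 nL pinned compound. After 24 h at 30 °C and 99% humidity, viability was read by BacTiter-Glo luminescence.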
LmPK inhibitor – LmPK (Leishmania mexicana) enzyme inhibition. Q27686. purified LmPK, Kinase-Glo ATP luminescence, 1 h. Potency, µM (top dose mostly 57.5 µM), for the others: at the top dose activity change, negative = inhibition, hits mostly inhibitors. hit rate 0.37% among 290,000; further: potency means the concentration at half of the fitted maximal effect; on the % scale 0 is the no-effect control and ±100 the full control effect
Target sequence (Q27686 whole entry, looked up): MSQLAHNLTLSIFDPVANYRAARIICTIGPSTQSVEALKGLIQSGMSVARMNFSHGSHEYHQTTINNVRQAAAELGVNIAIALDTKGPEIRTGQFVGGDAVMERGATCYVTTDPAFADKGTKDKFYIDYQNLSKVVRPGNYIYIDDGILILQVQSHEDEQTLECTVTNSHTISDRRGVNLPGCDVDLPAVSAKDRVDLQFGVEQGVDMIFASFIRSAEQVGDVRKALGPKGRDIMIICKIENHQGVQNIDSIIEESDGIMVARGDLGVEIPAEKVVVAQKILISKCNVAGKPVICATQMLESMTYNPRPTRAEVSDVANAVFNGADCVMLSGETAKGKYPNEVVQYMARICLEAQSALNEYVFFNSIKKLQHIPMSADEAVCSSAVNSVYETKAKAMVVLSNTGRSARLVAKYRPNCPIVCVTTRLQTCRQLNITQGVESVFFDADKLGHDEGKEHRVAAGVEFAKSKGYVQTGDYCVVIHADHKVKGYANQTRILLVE
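ATP generated from ADP (0.1 mM) and PEP (0.5 mM) by 0.1 nM LmPK over 1 h at room temperature (pH 7.2 imidazole buffer) was detected by coupled luciferase luminescence. Values were normalized to uninhibited and no-enzyme wells.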
Shiga toxin inh – Shiga toxin inhibition | AID 2315 | inhibition, % at 38.7 µM | Vero cells, Shiga toxin protein synthesis inhibition reporter | hit rate 9.2% among 290,000; in the data active means inhibition mostly above about 28%, no sharp cut-off; inactive means mostly below about 43%; further: 0% is about no effect
Giardia FBPA inh – Giardia lamblia aldolase inhibition | A8B2U2 | purified Giardia FBPA | Potency, µM (top dose mostly 59.6 µM), for the others: at the highest dose activity, negative = inhibition, hits mostly inhibitors | hit rate 0.71% among 290,000; further: potency means the concentration at half of the fitted maximal effect; on the % scale 0 is the no-effect control and ±100 the full control effect; nearly all actives have a fitted effect of over 55% in size
Target sequence (A8B2U2 whole entry, looked up): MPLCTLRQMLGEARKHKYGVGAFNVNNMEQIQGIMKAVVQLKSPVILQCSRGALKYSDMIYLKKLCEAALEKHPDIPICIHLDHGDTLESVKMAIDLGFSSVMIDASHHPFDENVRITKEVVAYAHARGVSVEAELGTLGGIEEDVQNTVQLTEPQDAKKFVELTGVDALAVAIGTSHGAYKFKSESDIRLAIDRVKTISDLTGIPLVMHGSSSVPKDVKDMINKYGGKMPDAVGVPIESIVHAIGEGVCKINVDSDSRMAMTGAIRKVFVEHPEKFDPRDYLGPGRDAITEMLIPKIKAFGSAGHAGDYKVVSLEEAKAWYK
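Giardia FBPA (40 nM reagent) was preincubated 10 min at RT with compound (up to 57.5 uM final), then substrate plus GAPDH/TPI/NAD/arsenate coupling system with diaphorase/resazurin was added; resorufin fluorescence (525/598 nm) was read after 20 min.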
Cycloheximide cs – counter-screen for Shiga toxin inhibitors: cycloheximide protein synthesis inhibition; cell reporter, cycloheximide protein synthesis inhibition counterscreen; max response, %; hit rate 12% among 300,000; AID 2314; in the data active means max response mostly above about 13%, no sharp cut-off; inactive means mostly below about 14%; further: read at 38.3 µM for the half of the compounds with a filed dose; 0% is about no effect
TbPYK inhibitor – inhibitors of Trypanosoma brucei pyruvate kinase; TbPYK enzyme, Kinase-Glo Plus ATP luminescence, 45 min; hit rate 0.12% among 410,000; Potency, µM (series often up to 76.8 µM), without a hit: at the top dose activity, negative = inhibition, most hits filed as inhibitors; further: potency means the concentration at half of the fitted maximal effect; on the % scale 0 is the no-effect control and ±100 the full control effect; nearly all actives have a fitted effect of over 50% in size
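ADP (130 uM final) triggers the TbPYK reaction after compound addition; incubation is 45 min at room temperature. Kinase-Glo Plus is then added and luminescence imaged. Normalized data are fitted to concentration-effect curves.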
The depositor's hits bear a star; ? = inconclusive; nt = no result shown; [ ] = remark or other dose. This is one part of a sample in which hits are shown more often than they occur. Unless noted, the call rests on the fitted dose curve; in most records, active means well fitted curve in the direction sought with a large enough effect; inconclusive means small, poorly fitted or top-dose-only effect, or another doubt; inactive means no such curve, though single readings can be large; an effect the other way counts as inactive or inconclusive.

SMILES	RE007 growth inh	LmPK inhibitor	Shiga toxin inh	Giardia FBPA inh	Cycloheximide cs	TbPYK inhibitor
CC(=O)Nc1ccccc1NC(=O)c1ccc(C)cc1C	-8.2%	-4.7%	-4.7	1.9%	-3.5	-0.7%
CCOc1ccc(CNC(=O)c2cnc3sc(N4CCOCC4)nn3c2=O)cc1OC	nt	nt	nt	nt	nt	4.0%
CC(C)(C)C1CCc2nc(NC(=O)Cc3ccccc3)sc2C1 (centres undefined)	nt	nt	nt	nt	nt	4.6%
C=C(C(=O)c1ccccc1)C(c1ccccc1)C(C)C(=O)c1ccccc1 (centres undefined)	16.3%	1.4%	-4.9	2.0%	6.8	-5.1%
Cn1c(C(=O)NCC2CCCO2)cc2oc3ccccc3c21 (centres undefined)	?	0.4%	102.9*	-6.9%	34.7*	5.5%
Cn1cc(C(=O)N/N=C/C(Br)=C\c2ccccc2)ccc1=O	-22.3%	-10.0%	-4.1	4.8%	-1.4	2.0%
Cc1ccc(OCc2ccc(C(=O)O)o2)c([N+](=O)[O-])c1	-8.4%	3.7%	21.9	28.9%	13.3*	-1.7%
COC(=O)c1ccccc1NC(=O)c1c(O)c2c([nH]c1=O)CCCC2	-5.4%	-2.1%	-6.7	-1.1%	-2.6	2.2%
Cc1ccc(-c2nc(N)n(S(C)(=O)=O)n2)cc1	8.5%	-5.5%	40.3	3.0%	30.1*	-2.6%
Cc1ccc(OCCOCCOc2cccc3cccnc23)c(Br)c1	-16.6%	-1.5%	9.3	-3.4%	-1.4	-0.3%
COc1ccc2[nH]cc(CCNc3nc(-c4ccc(N(C)C)cc4)nc4ccccc34)c2c1	nt	nt	nt	-20.7%	nt	nt
Cc1cc(O)c(C(c2ccccc2)N2CCN(c3ccccc3)CC2)c(=O)n1Cc1ccco1 (centres undefined)	nt	nt	nt	nt	nt	-1.5%
O=C(Nc1ccc(N2CCN(C(=O)c3ccccc3)CC2)c(Cl)c1)c1ccco1	-14.6%	-0.9%	-9.3	-0.4%	-2.8	3.6%
c1ccc(-n2cnnc2SCc2cn3ccsc3n2)cc1	0.0%	-4.6%	-1.0	-26.4%	-1.7	-8.0%
Cc1ccn2c(Cc3ccccc3)c(-c3ccccc3)nc2c1	-12.7%	nt	nt	nt	nt	-2.3%
COc1ccc2nc3sc(C(=O)NCc4cccs4)c(N)c3cc2c1	nt	5.6%	82.6*	-2.0%	51.4*	nt
COc1ccccc1C(=O)NC1(C(F)(F)F)C(=O)NC(C)=C1C#N (centres undefined)	nt	nt	nt	nt	nt	-1.8%
C/C(=C\C=C\c1ccccc1)C(=O)c1c(C)cc(C)[nH]c1=O	5.8%	8.2%[11.5 µM]	14.5	-3.4%	5.3	-4.8%
Cc1nc(-n2nc(C)c(Cc3ccccc3Cl)c2C)sc1C(=O)Nc1ccccc1F	nt	nt	nt	nt	nt	-0.5%
COc1ccccc1CN1COc2ccc3c(C)cc(=O)oc3c2C1	nt	nt	nt	nt	nt	-2.4%
Cc1ccc2oc(-c3cccc(NC(=S)NC(=O)/C=C/c4ccco4)c3)nc2c1	1.8%	0.9%	68.7*	-0.5%	51.6*	-8.7%
CCc1ccc(NCc2cc3ccc(OC)cc3n(CC(=O)Nc3ccc(C)c(Cl)c3)c2=O)cc1	nt	nt	nt	nt	nt	-0.8%
CN(C)C(CNC(=O)c1ccc(C(F)(F)F)cc1)c1ccco1 (centres undefined)	0.5%	-7.1%	17.1	nt	17.4*	-7.3%
CN(C)CCN(C(=O)c1ccc2c(c1)OCCO2)c1nc2cc3c(cc2s1)OCO3	-15.7%	4.8%	71.0	-28.7%	55.1*	0.5%
COc1cccc(NC(=O)CSCn2nnc3c(=O)[nH]c(Cc4ccc(F)cc4)nc32)c1	nt	nt	nt	nt	nt	-6.2%
SMILES	RE007 growth inh	LmPK inhibitor	Shiga toxin inh	Giardia FBPA inh	Cycloheximide cs	TbPYK inhibitor
COc1ccc(C(=O)CC(=O)C(=O)Nc2ccc(OC)c(Cl)c2)cc1	-12.7%	-2.7%	22.1	8.3%	17.2*	0.6%
COc1cc(NC(=O)CSc2ncc(S(=O)(=O)c3ccc(Br)cc3)c(=O)[nH]2)cc(OC)c1	nt	nt	nt	nt	nt	1.9%
O=C1[C@H]2[C@H]3[C@H](O)[C@H](O)C/C(=N/OC[C@@H](O)COCc4ccco4)[C@H]3CC[C@@H]2C(=O)N1Cc1ccccc1	nt	nt	nt	0.0%[12.9 µM]	nt	nt
Cc1cccc(Cn2c(=O)n(-c3cc(C)cc(C)c3)c(=O)c3oc4ccccc4c32)c1	nt	nt	nt	nt	nt	-2.1%
COc1ccc(NC(=O)CSc2nccn2-c2ccccc2)cc1	-11.3%	1.8%	39.3	2.0%	22.0*	-0.2%
O=C(CSc1nnc(NC(=O)c2ccccc2)s1)NCc1ccco1	-10.3%	-10.3%	40.7*	nt	40.2*	1.3%
Cc1ccc(-c2nsc(SCC(=O)Nc3ccc4c(c3)OCO4)n2)cc1	-13.3%	1.7%	23.8*	1.1%	18.2*	-3.8%
CSc1nsc(SCC(=O)Nc2ccccc2F)n1	16.3%	-1.3%	57.6*	0.9%	30.6*	-1.2%
C=CCC1(O)CCOc2ccccc21 (centres undefined)	nt	nt	nt	4.1%	nt	nt
Cc1ccnc(NC(=O)CSc2nnc3c(n2)[nH]c2ccccc23)c1	nt	-3.7%	46.6*	-13.9%	33.2*	nt
COCCNc1oc(-c2ccc(C)cc2)nc1C#N	9.1%	0.0%	66.1	-0.9%	22.7*	-2.7%
COc1ccc(/C(C)=N/N2CCCCC2)c(O)c1	-9.1%	0.3%	28.7	9.0%	11.8*	1.6%
CC(C)CC(c1nnnn1Cc1cccs1)N1CCN(c2nc3ccccc3s2)CC1 (centres undefined)	-6.9%	6.4%	-11.0	2.3%	20.0*	-1.3%
COC(=O)NC(/C=C/c1ccco1)[C@@]1(C(=O)OC)CCCC1=O (some centres undefined)	nt	nt	nt	0.8%[12.9 µM]	nt	nt
C=CCn1c(O)c(CN2CCOCC2)c(C)c(C#N)c1=O	3.5%	-1.1%	91.1*	14.1µM*	29.9*	-10.7%
COC(=O)c1cc(NC(=O)c2cccs2)ccc1N1CCOCC1	-5.4%	-15.0%	-14.8	0.7%	1.6	2.0%
O=C(O)c1cccc(Cn2c(Cl)c(/C=N/NC(=O)c3ccccc3)sc2=O)c1	-11.3%	-0.3%	17.0	6.9%	2.6	-12.8%
COc1ccc(NC(=O)NCc2ccc(Cl)cc2)cc1	-2.8%	1.7%	2.1	nt	6.5	0.1%
CCOC(=O)Cn1c(=O)n(-c2ccccc2OC)c2nc(-c3ccccc3C)nc(C(N)=O)c21	nt	nt	nt	nt	nt	2.1%
Cc1ccc2oc(-c3cc(NC(=O)/C=C/c4ccco4)ccc3Cl)nc2c1	nt	nt	nt	nt	nt	-9.8%
COc1ccc(Cc2nc3ccc(C(=O)N4CCCC4)cc3o2)cc1	1.5%	-4.1%	105.6*	nt	70.5*	5.4%
O=C1OC(c2ccccc2)/C(=C(/O)c2ccccc2)C1=O (centres undefined)	16.1%	9.1%	101.4*	6.0%	39.3*	-4.0%
Cc1cc(C(F)(F)F)nc(-n2cc(-c3cccc(N)c3)nn2)n1	7.3%	5.7%	-4.0	2.1%	-1.1	5.1%
Cc1onc(-c2c(F)cccc2Cl)c1C(=O)O/N=C(\N)c1ccc([N+](=O)[O-])o1	-21.4%	4.6%	36.4*	-11.1%	17.8	-3.1%
CN(C)S(=O)(=O)c1ccc(N2CCCC2)c(C(=O)Nc2nc(-c3ccc(F)c(F)c3)cs2)c1	3.6%	-0.6%	32.3	-1.2%	28.1*	-1.6%
COc1ccccc1/C=N/NC(=O)c1ccc(Br)cc1	-19.7%	-1.3%	18.7	-11.3%	25.9*	4.6%
Cc1csc(CN(C)C(=O)c2cn(Cc3cccc4ccccc34)nn2)n1	-4.4%	-14.8%	35.8*	nt	21.2	-8.5%
COCCNC(=O)c1ccc(S(=O)(=O)N2CCCc3ccccc32)cc1	3.2%	-2.3%	74.2*	-1.7%	29.3*	0.1%
